Compounds without any hit were thinned out: in the full panel of roughly 83,000, 20% have a hit.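 Negative percent growth values reflect cell death: -40 means 40% of the cells present at the start died, and -100 means all died.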 Values without a mark were called inactive. Calls of active or inactive are those of the source. How the source made its calls: active means growth percent below 10; inactive means the rest.
Test system: MDA-MB-468 breast
Assay: NCI-60 one-dose screen, 48 h (100 = growth as untreated, 0 = no growth, -100 = all killed)
Conditions: 10 µM unless noted

| SMILES | growth |
| --- | --- |
| Nc1cc(-c2c[nH]c3ccccc23)nc2cc(-c3c[nH]c4ccccc34)nn12 | 52.1% |
| Oc1ccc(C#CCOc2ccccc2)cc1CNCCN(Cc1ccccn1)Cc1ccccn1 | -10.4% (active) |
| C#C[C@]1(O)CCC2C3CCc4cc(O)ccc4C3CC[C@@]21C (some centres undefined) | 12.1% |
| CCc1ccc(-c2ccc(Nc3ccccc3)nn2)cc1S(N)(=O)=O | 34.4% |
| C#CCOC(=O)Nc1ccccc1 | 117% |
| N#Cc1c(NC(=O)c2cccc(Br)c2)sc2c1CCCC2 | 59.3% |
| COC(=O)c1ccc2c(c1)Oc1ccc(Cl)cc1-c1cc(C)nn1-2 | 87% |
| Nn1c(=O)c(=O)[nH]c2c(cnn2-c2ccccc2)c1=O | 105% |
| CCN1CC2=C(Nc3nc(SC)[nH]c(=O)c3C2c2cc(OC)c(OC)c(OC)c2)/C(=C/c2cc(OC)c(OC)c(OC)c2)C1 (centres undefined) | 95.8% |
| Cn1cc(C2=C(c3cccc4ccccc34)C(=O)NC2=O)c2cc(Br)ccc21 | 87.2% |
| CSc1nc(N)n2nccc2n1 | 114% |
| CCc1ccc(C(=Nc2ccc(N(C)C(=O)CN3CCN(C)CC3)cc2)c2c(O)[nH]c3ccc(C(=O)OC)cc23)cc1 | -75.6% (active) |
| CC(C)=CCC[C@H](C)c1ccc(C)c2c1OCN(CCO)C2 | 82.5% |
| COc1ccc2c(c1)c(CC(=O)[Se]CC(=O)O)c(C)n2C(=O)c1ccc(Cl)cc1 | 86.9% |
| COc1c(C)cnc(CSc2nc(-c3ccc(C)cc3)cn2-c2ccc(Cl)cc2)c1C | 114% |
| COc1ccc(C2=C/C(=C\c3ccc(Cl)cc3)C(=O)NN2C(=S)NN)cc1 | 82.7% |
| COc1cc(-c2nc3cc(Cl)c(Cl)cc3[nH]2)ccc1OCC(=O)N=Nc1c(O)[nH]c2ccccc12 | -86.3% (active) |
| O=C(Nc1ccccc1)Nc1ccccc1CNc1nc(Nc2ccc(OCCN3CCCC3)cc2)ncc1Cl | 17.7% |
| CC/C=C\C/C=C\C[C@H]1C/C=C2/C(=O)C=C[C@@H]2C/C=C\CCC(=O)O1 | -8.25% (active) |
| O=C(CSc1ccc(Cl)cc1)Nc1ccc(-c2nc3ccccc3s2)c(Cl)c1 | 52.1% |
| Cc1ccc(NC(=O)/C=C/c2ccccc2)c(C(N)=O)c1 | 22.5% |
| CCOC(=O)c1cnn(CC(C)O)c1NC(=O)NCc1ccccc1C(F)(F)F (centres undefined) | 103% |
| COc1ccc2sc3c(NCCCN(C)C)nc4ccccc4c3c(=O)c2c1 | 36.2% |
| Cc1cc(N[C@@H]2CCC[C@H](Nc3ccnc4cc(Cl)ccc34)C2)nc(N2CCCCCC2)n1 | -65.8% (active) |
| COc1cc(/C=C/c2nc(Nc3ccc(S(=O)(=O)Nc4cc(C)on4)cc3)c3ccccc3n2)ccc1O | -7.09% (active) |
| Cc1cc(NCc2cc(Nc3ccnc4cc(Cl)ccc34)ccc2F)nc(N2CCSCC2)n1 | -17.3% (active) |
| Cc1cccc(NC(c2cc3cccc4ccc5cccc2c5c43)c2nnnn2C(C)(C)C)c1C (centres undefined) | -10.3% (active) |
| NC(=O)c1cccc(C#CCNC[C@H]2C[C@@H](n3ccc4c(Cl)ncnc43)[C@H](O)[C@@H]2O)c1 | 95.9% |
| C[N+](C)(C/C=C/c1ccccc1)Cc1ccccc1 | 78.8% |

— PubChem BioAssay (NCI)
